Data as given in the supplement of paper PMC13380429.

Tested on: Vero E6 infected with SARS-CoV-2
Experiment: inhibition of SARS-CoV-2 cytopathic effect; higher = more antiviral protection, active = above 15
Conditions: 48 h

Measured: inhibition of SARS-CoV-2 cytopathic effect

CC(C)NC[C@@H](O)c1ccc(O)c(O)c1 (racemic) [isoprenaline]
inactive: 1 nM 1.39% | 8.33 nM -0.18% | 100 nM -0.08% | 833.33 nM 0.77% | 10000 nM -2.47%

CNS(=O)(=O)CCc1ccc2[nH]cc(C3CCN(C)CC3)c2c1 [naratriptan]
inactive: 1 nM -2.05% | 8.33 nM 0.47% | 100 nM 2.08% | 833.33 nM -3.05% | 10000 nM -1.76%

O=C(Nc1cccc(Cl)c1)c1ccccn1
inactive: 1 nM 0.86% | 8.33 nM -0.89% | 100 nM -2.59% | 833.33 nM 0.62% | 10000 nM 0.73%

CC[C@H]1CN2CCc3cc(OC)c(OC)cc3[C@@H]2C[C@@H]1C[C@H]1NCCc2cc(OC)c(OC)cc21 [emetine]
active: 100 nM 36.2%
inactive: 1 nM 1.59% | 8.33 nM 2.17% | 833.33 nM 11.6% | 10000 nM -11.1%

CC(=O)Nc1ccc(S(=O)(=O)Nc2ccc([N+](=O)[O-])cc2)cc1 [sulfanitran]
inactive: 1 nM -1.18% | 8.33 nM -2.16% | 100 nM 0.76% | 833.33 nM 0.27% | 10000 nM -4.49%

CC(=O)OCC(=O)[C@H]1CC[C@H]2[C@@H]3CCC4=CC(=O)CC[C@]4(C)[C@H]3CC[C@]12C [deoxycorticosterone-acetate]
inactive: 1 nM -2.24% | 8.33 nM 0.58% | 100 nM -1.58% | 833.33 nM -4.23% | 10000 nM -0.48%

CCS(=O)(=O)N(C)[C@H]1c2cc(C#N)ccc2OC(C)(C)[C@@H]1O [chromanol-293B-(-)-[3R,4S]]
inactive: 1 nM 0.15% | 8.33 nM -2.19% | 100 nM 0.8% | 833.33 nM 1.12% | 10000 nM -1.64%

N=C(N)NC(=N)Nc1cccc(Cl)c1 [m-chlorophenylbiguanide]
inactive: 1 nM 4.17% | 8.33 nM 4.54% | 100 nM 0.58% | 833.33 nM -7.74% | 10000 nM -1.2%

CO[C@@]1(NC(=O)C2SC(=C(C(N)=O)C(=O)O)S2)C(=O)N2C(C(=O)O)=C(CSc3nnnn3C)CS[C@@H]21 (stereo not given in full) [cefotetan]
inactive: 1 nM 0.97% | 8.33 nM 1.11% | 100 nM 2.32% | 833.33 nM -0.94% | 10000 nM 0.24%

CCCCNc1nc(N)c2[nH]c(=O)n(Cc3ccc(OCCN(C)C)nc3)c2n1
inactive: 1 nM -1.79% | 8.33 nM 0.48% | 100 nM 2.36% | 833.33 nM -0.4% | 10000 nM -0.44%

C=CCNc1nc(NCC=C)nc(N2CCN(C(c3ccc(F)cc3)c3ccc(F)cc3)CC2)n1 [almitrine]
inactive: 1 nM -6.44% | 8.33 nM -3.95% | 100 nM -7.43% | 833.33 nM -4.59% | 10000 nM -8.59%

Fc1ccc2nc(CCC#Cc3ccccn3)cn2c1 [dipraglurant]
inactive: 1 nM 0.01% | 8.33 nM 0.17% | 100 nM 0.87% | 833.33 nM 1.2% | 10000 nM 2.02%

NCCC(Oc1ccc(C(F)(F)F)cc1)c1ccccc1 (stereo not given) [norfluoxetine]
inactive: 1 nM 1.01% | 8.33 nM 2.75% | 100 nM 1.92% | 833.33 nM -0.09% | 10000 nM -5.55%

O=C(O)/C=C(/CC(=O)O)C(=O)O [cis-aconitic-acid]
inactive: 1 nM 0.99% | 8.33 nM 0.49% | 100 nM -3.45% | 833.33 nM -2.25% | 10000 nM 0.81%
